Screening data: PubChem, National Center for Advancing Translational Sciences (NCATS)
Hits are enriched below; roughly 2.8% of the tested compounds scored in any of these assays.
GLP-1R inv ag = GLP-1 receptor (human) inverse agonism; 1.6% of 410,000 active; HEK293 GLP-1R CRE-luciferase, luminescence, 24 h; GLP-1R form is constitutively active; P43220; AID 624417; Potency, µM (top dose mostly 38.3 µM), without a hit: top-dose activity change, negative = inhibition, usual class: inhibitors; note: potency is the fitted concentration of half-maximal effect; % is set by controls: 0 for no effect and ±100 for the full control effect; nearly all actives have a fitted effect of over 55% in size
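Assay principle: reduced luminescence from a cAMP-responsive reporter in HEK293 cells co-expressing a constitutively active GLP-1R. Conditions: 24 hr compound incubation, 37 deg C, 5% CO2.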
KCNH2 3.1 block = KCNH2 3.1 (human) potassium channel inhibition; U2OS KCNH2 3.1, thallium flux FluxOr; hits give low values; activity change, % (tested at about 1.8 µM); 0.95% of 340,000 active;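 active = maximum activity change below -70%; inconclusive = maximum activity change from -70% to -50%; inactive = maximum activity change above -50%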;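 note: thallium influx rate constant from kinetic fluorescence after stimulation buffer; % is set by controls: 0 for no effect and ±100 for the full control effect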
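We transduce U2OS cells with the mutant 3.1 virus, culture them overnight, load FluxOr with Red40 quencher for 45 min, then add stimulation buffer and read kinetically for 2 min to derive a normalized rate constant.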
GLP1R ag = GLP-1 receptor (human) agonism; HEK293 GLP-1R CRE-luciferase, luminescence, 4-6 h; cells express a hypersensitive GLP-1R form; Potency, µM (top dose mostly 45.6 µM), for inactives: at the top dose activation, most hits filed as activators; 0.007% of 380,000 active; AID 624172; note: potency is the fitted concentration of half-maximal effect; % of control where 0% means no effect
KCNH2 WT inh = inhibitors of human wildtype KCNH2 potassium channel; 0.37% of 340,000 active; U2OS, BacMam KCNH2, thallium flux FluxOr; hits give low values; AID 720551; activity change, % at 1.84 µM; Q12809;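 active = maximum activity change below -70%; inconclusive = maximum activity change between -70% and -50%; inactive = maximum activity change above -50%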; note: % is set by controls: 0 for no effect and ±100 for the full control effect
Target sequence (Q12809 whole entry, looked up): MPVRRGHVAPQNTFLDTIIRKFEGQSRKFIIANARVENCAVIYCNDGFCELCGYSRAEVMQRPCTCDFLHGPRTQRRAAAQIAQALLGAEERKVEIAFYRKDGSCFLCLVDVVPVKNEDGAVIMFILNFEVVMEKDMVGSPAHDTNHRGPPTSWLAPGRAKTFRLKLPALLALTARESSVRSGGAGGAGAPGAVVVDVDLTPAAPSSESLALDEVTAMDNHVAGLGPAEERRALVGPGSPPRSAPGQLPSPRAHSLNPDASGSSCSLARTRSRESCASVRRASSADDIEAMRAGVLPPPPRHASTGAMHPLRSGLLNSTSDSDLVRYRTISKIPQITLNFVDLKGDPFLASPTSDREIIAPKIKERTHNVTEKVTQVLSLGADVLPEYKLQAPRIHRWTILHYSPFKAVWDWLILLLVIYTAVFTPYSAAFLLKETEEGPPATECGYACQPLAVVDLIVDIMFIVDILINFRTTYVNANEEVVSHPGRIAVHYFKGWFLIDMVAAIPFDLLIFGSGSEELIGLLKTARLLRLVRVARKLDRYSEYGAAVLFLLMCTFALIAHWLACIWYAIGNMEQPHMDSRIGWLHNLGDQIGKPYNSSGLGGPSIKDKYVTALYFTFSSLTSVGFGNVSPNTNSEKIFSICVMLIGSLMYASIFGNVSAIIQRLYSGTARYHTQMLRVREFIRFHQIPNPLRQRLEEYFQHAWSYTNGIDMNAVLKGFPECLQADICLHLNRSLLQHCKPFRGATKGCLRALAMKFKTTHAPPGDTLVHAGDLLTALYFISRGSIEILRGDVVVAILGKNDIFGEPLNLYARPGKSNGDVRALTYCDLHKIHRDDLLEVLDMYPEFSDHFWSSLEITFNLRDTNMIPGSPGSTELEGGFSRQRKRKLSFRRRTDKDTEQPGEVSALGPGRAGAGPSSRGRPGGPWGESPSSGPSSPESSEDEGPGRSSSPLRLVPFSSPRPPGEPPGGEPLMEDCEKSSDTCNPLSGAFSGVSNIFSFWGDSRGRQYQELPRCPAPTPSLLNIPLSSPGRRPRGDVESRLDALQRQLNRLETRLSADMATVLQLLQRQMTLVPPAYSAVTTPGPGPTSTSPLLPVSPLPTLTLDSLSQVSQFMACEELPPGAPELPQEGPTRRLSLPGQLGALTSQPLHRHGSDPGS
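U2OS cells were transduced with wild-type KCNH2 virus (2.03 x 10^8 / mL) for 4 h at room temperature, then cultured overnight at 37 C. Thallium flux was read with FluxOr dye. Rate constants were normalized to DMSO controls.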
GLP1R cytotox = cytotoxic in the GLP-1 receptor inverse agonist counter-screen; Potency, µM (top dose mostly 38.3 µM), for the others: top-dose activity change, negative = inhibition, usual class: inhibitors; HEK293 cAMP-luciferase reporter cells, luminescence, 24 h; 0.13% of 410,000 active;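 note: loss of luciferase light is scored as toxicity; potency is the fitted concentration of half-maximal effect; % is set by controls: 0 for no effect and ±100 for the full control effect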
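1536-well qHTS counterscreen of the MLSMR; 200 cells/uL, 12 h pre-incubation, 23 nL cpd, 24 h at 37 deg C 5% CO2, luciferase detection reagent, 12 min RT, luminescence. Inhibition = undesired.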
GLS inhibitor = blocks human kidney-isoform glutaminase activity | O94925 | GLS enzymatic activity, qHTS titration | Potency, µM (series often up to 45.5 µM), inactives show at the top dose activity change, negative = inhibition, usual class: inhibitors | 0.21% of 410,000 active; note: potency is the fitted concentration of half-maximal effect; % is set by controls: 0 for no effect and ±100 for the full control effect
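Compounds were pin-transferred onto hKGA, after which L-glutamine (1 mM solution) and a detection mix of glutamate oxidase, HRP and Amplex Red were added. Initial and 30 min RT fluorescence reads were collected.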
* hit, by the source's call; ? = inconclusive; · = not tested or not shown. Unless noted, calls come from the whole dose curve; as a rule, active = well fitted curve in the direction sought with a large enough effect; inconclusive = small, poorly fitted or top-dose-only effect, or another doubt; inactive = no such curve, though single readings can be large; an effect the other way counts as inactive or inconclusive.

SMILES	GLP-1R inv ag	KCNH2 3.1 block	GLP1R ag	KCNH2 WT inh	GLP1R cytotox	GLS inhibitor
O=S(=O)(NCC(c1ccco1)N1CCN(c2ccc(F)cc2)CC1)c1ccc2c(c1)OCCO2 (configuration not stated)	10µM*	-9	-2%	2	5%	11%
C=CS(=O)(=O)N(Cc1ccc(Cl)c(Cl)c1)C[C@@H](O)CO	6.3µM*	5	3%	-15	?	8%
COc1ccccc1Nc1cc(C(=O)NCCCN(C)c2ccccc2)c2ccccc2n1	5.6µM*	·	·	·	68%	26%
Cc1cc(Nc2cccc(C(F)(F)F)c2)nc2ccc(NC(=O)c3ccc(N(C)C)cc3)cc12	?	·	·	·	-5%	8%
CCOC(=O)c1ccc(N2CCN(c3ccccc3F)CC2)c(NC(=O)Nc2ccccc2)c1	2.5µM*	6	4%	2	1%	-7%
CN(c1nc2c(c(=O)n(C)c(=O)n2C)n1CC(=O)c1ccccc1)C1CCCCC1	7.9µM*	-7	18%	0	-25%	-1%
CCCCCC(C)n1[nH]c(=O)cc1N (configuration not stated)	1%	1	7%	-7	5%	4%
O=C(NCC1CCN(Cc2ccccc2Cl)CC1)c1cc2ccc3cccnc3c2[nH]1	?	·	·	·	-16%	4%
CCCC(=O)Nc1c2c(nn1-c1ccccc1)CSC2	13%	-114*	-8%	7	3%	-5%
CC(C)C1=NN(C(=O)c2ccccc2)C(O)(C(C)(C)C)C1 (configuration not stated)	13µM*	20	-14%	-2	?	2%
O=C(NC1CCCCC1)c1cc(-c2cccs2)on1	14%	-71*	10%	-10	5%	12%
Cc1cc(SCC(=O)N2CCCC2=O)nc2c(C)cccc12	14%	2	19%	1	5%	-10%
CC(NC(=O)Cc1ccc(NC(=O)N2CCSc3ncccc32)cc1)c1ccccc1 (configuration not stated)	-14%	·	·	·	-5%	-6%
CO/N=C(\C(=O)N[C@@H]1C(=O)N2C(C(=O)OCOC(=O)C(C)(C)C)=C(C)CS[C@H]12)c1csc(N)n1	·	·	-5%	·	·	7%
COC(=O)c1[nH]c2ccc(Br)cc2c1NC(=O)C(C)N1CCN(C2CCCCC2)CC1 (configuration not stated)	-13%	-70*	-35%	-72*	-16%	27%
Cc1cc(C)n(-c2nc(NCC(C)O)c3c4c(sc3n2)COC(C)(C)C4)n1 (configuration not stated)	0%	3	-1%	18	?	-9%
CCCCNc1nc2c(c(=O)n(Cc3ccc(Cl)c(Cl)c3)c(=O)n2C)n1C	?	·	-1%	·	2%	-7%
COc1ccc(OC)c(C2CC(c3ccccc3)=NN2C(=S)Nc2ccccc2)c1 (configuration not stated)	-27%	3	7%	11	0%	1%
Cc1ccc(NC(=S)NCCN(C2CCCCC2)C2CCCC2)cc1C	?	-34	6%	11	?	-6%
O=C(COc1ccc(F)cc1)NCCNC(=O)COc1ccc(F)cc1	4%	-18	-2%	1	-18%	-1%
COc1ccc(S(=O)(=O)NCCC(=O)NCc2ccc(F)cc2)cc1	-4%	-80*	-5%	45	-6%	-1%
Cc1ccccc1-c1nn(-c2ccc(F)cc2F)cc1CNCCN(C)C	?	10	6%	-1	-3%	-10%
CCN(CC)c1ccc(NC(=O)Nc2ccccc2)cc1	?	5	4%	6	-17%	13µM*
O=C(N/N=C/c1ccc(C(F)(F)F)cc1)c1ccc(O)cc1	?	3	16%	-12	-21%	3%
Cc1ccn2c(Nc3ccc4c(c3)OCCO4)c(-c3ccc(N(C)C)cc3)nc2c1	18%	·	·	·	-4%	6%
SMILES	GLP-1R inv ag	KCNH2 3.1 block	GLP1R ag	KCNH2 WT inh	GLP1R cytotox	GLS inhibitor
Cc1ccc(CN2CCC(C(=O)Nc3cccc(-c4cccc(F)c4)c3)CC2)o1	?	-10	5%	4	-22%	-2%
O=C(CN1CCN(S(=O)(=O)c2ccc(F)cc2)CC1)Nc1ccccc1C(=O)NC1CC1	-10%	-38	13%	-2	-23%	4%
Cc1c2ccccc2cc[n+]1CCCS(=O)(=O)[O-]	2%	·	8%	-19	-6%	-1%
Cc1ccccc1CCNC(=O)c1ccc2c(c1)c(C)c(C)n2Cc1ccccc1	10µM*	·	·	·	4%	-14%
Cc1ccc(S(=O)(=O)Cc2ccc(C(=O)NCCc3ccc(Cl)cc3)o2)cc1	10µM*	·	-2%	·	-13%	-1%
Cc1cc(C)cc(OCC(=O)OCC(=O)NC2CCCCCCC2)c1	12%	-6	1%	2	0%	4%
C/C(=N\OCC(=O)OC(C)C(=O)Nc1ccc(C(N)=O)cc1)c1ccc2c(c1)OCO2 (configuration not stated)	5%	4	-9%	-7	1%	7%
COc1ccc(CNS(=O)(=O)c2cnc(N)nc2)c(OC)c1	7%	·	·	·	-4%	1%
O=C(CN1c2ccccc2Sc2ccccc21)NNC(=S)Nc1ccc(Cl)cc1	-30%	-7	-3%	0	9%	16µM*
Cc1ccc(NC(=O)c2cc3ccccc3o2)cc1Cl	13µM*	-8	7%	4	0%	-14%
COC(=O)C1=C(O)C2(C(=O)O)CC(C(=O)OC)=C(O)C(C(=O)O)(C1)C2	20%	16	1%	1	-6%	11µM*
CCCCOC(=O)c1ccc(NC(=O)Cc2coc3ccc(C(C)C)cc23)cc1	7.9µM*	·	·	·	?	-1%
CN1CCC(OC(c2ccccc2)c2ccc(Cl)cc2)C1 (configuration not stated)	3.2µM*	?	5%	-1	?	0%
Cc1cc(C)cc(NC(=O)C(=O)NCC(c2cccnc2)N2CCc3ccccc32)c1 (configuration not stated)	?	·	·	·	-17%	1%
O=C(Nc1ccnn1C1CCN(Cc2cccnc2)CC1)c1ccccc1Cl	12%	-1	4%	24	15%	-2%
COc1cccc(CNC(=O)Cc2ccc(-c3ccccc3)cc2)c1	?	-7	18%	0	8%	0%
COc1ccc(Cl)cc1S(=O)(=O)N1CCN(C(=O)c2cc(-c3ccc(Br)cc3)n[nH]2)CC1	10µM*	·	·	·	-19%	3%
Cc1ccnc2c1ccc1ccccc12	10%	16	-1%	8	5%	-2%
